Only some compounds are listed: those with a hit (about 8.3% of all), similar ones and a draw of the others.
FMDV antiviral: blocks foot and mouth disease virus. FMDV antiviral cell-based qHTS. Potency, µM (series often up to 57.9 µM), for inactives: at the top dose activity change, negative = inhibition, actives largely listed as inhibitors. 410,000 tested, 1.2% active; calls by dose curve; tested in HEK293T cells; note: read-out not given here; potency is the fitted concentration of half-maximal effect; nearly all actives have a fitted effect of over 45% in size
HCMV antiviral: human cytomegalovirus inhibition; HFF cells, HCMV-luciferase reporter, 72 h; hits give low values; activity change, negative = inhibition, % at 57.5 µM; 410,000 tested, 4.5% active; in the data active = activity change below about -60%; inconclusive = no clear call, values can overlap the other calls; inactive = above about -39%
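Screen run at 2 compound doses on HFFs infected with reporter HCMV, MOI 1 PFU/cell. Luciferase activity from cell lysates at 72 h post infection gave inhibition relative to buffer-only and Salinomycin wells.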
MARV entry inh: inhibitors of Marburg virus binding or cell entry; Marburg virus pseudotyped entry inhibition, cell reporter; 300,000 tested, 1.8% active; Potency, µM (highest dose often 37.8 µM), for the others: at the highest dose activity change, negative = inhibition, actives largely listed as inhibitors; calls by dose curve; tested in HEK293 cells; note: potency is the fitted concentration of half-maximal effect
HCV inhibitor: blocks hepatitis C virus; Huh7.5.1 HCVcc-Cre infection, luciferase reporter, 44 h; 340,000 tested, 3.4% active; AID 651820; Potency, µM (titrated, usually from 41.8 µM), without a hit: top-dose activity change, negative = inhibition, usual class: inhibitors; note: potency is the fitted concentration of half-maximal effect
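1,000 cells/well; 4 h culture; + compound; + HCVcc-Cre (~0.5 moi); 44 h; luciferase substrate, RT 15 min; read 15 sec.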
LASV entry inh: inhibitors of Lassa virus binding or cell entry; Lassa virus pseudotype entry inhibition, cell reporter; Potency, µM (series often up to 37.9 µM), for the others: at the top dose activity change, negative = inhibition, most hits filed as inhibitors; 300,000 tested, 1.2% active; AID 540256; calls by dose curve; tested in HEK293 cells; note: potency is the fitted concentration of half-maximal effect; nearly all actives have a fitted effect of over 50% in size
FBPA Giardia inh: inhibitors of Giardia lamblia fructose-1,6-bisphosphate aldolase | purified Giardia FBPA | Potency, µM (doses to about 59.6 µM), without a hit: at the highest dose activity, negative = inhibition, usual class: inhibitors | 290,000 tested, 0.71% active | AID 2451; note: potency is the fitted concentration of half-maximal effect; nearly all actives have a fitted effect of over 55% in size
Target sequence (A8B2U2 whole entry, looked up): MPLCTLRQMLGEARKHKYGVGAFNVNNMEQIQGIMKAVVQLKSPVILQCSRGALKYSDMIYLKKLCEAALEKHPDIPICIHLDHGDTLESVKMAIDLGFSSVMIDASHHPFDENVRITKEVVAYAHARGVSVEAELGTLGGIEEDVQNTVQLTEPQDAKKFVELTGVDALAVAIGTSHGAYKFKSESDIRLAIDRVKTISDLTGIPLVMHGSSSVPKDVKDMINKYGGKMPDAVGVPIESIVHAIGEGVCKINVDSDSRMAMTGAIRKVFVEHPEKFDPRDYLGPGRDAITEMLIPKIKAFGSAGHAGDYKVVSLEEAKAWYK
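Giardia FBPA (40 nM reagent) was preincubated 10 min at RT with compound (up to 57.5 uM final), then substrate plus GAPDH/TPI/NAD/arsenate coupling system with diaphorase/resazurin was added; resorufin fluorescence (525/598 nm) was read after 20 min.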
* = called active by the depositor; ? = inconclusive; · = no result shown; [ ] = dose if it differs, or a comment. Unless noted, calls come from the whole dose curve; as a rule, active = well fitted curve in the direction sought with a large enough effect; inconclusive = small, poorly fitted or top-dose-only effect, or another doubt; inactive = no such curve, though single readings can be large; an effect the other way counts as inactive or inconclusive. % is set by controls: 0 for no effect and ±100 for the full control effect.

SMILES	FMDV antiviral	HCMV antiviral	MARV entry inh	HCV inhibitor	LASV entry inh	FBPA Giardia inh
CCCCc1nn2c(=O)cc(COC(=O)c3ccccc3NC(=O)c3cccc(C)c3)nc2s1	-6.1%	-9.2	·	·	2.4%[46.1 µM]	·
Cc1cc(Br)ccc1NC(=O)c1coc(=O)c2ccccc12	-21.9%	-14.2	14.8%[46.1 µM]	·	-3.6%[46.1 µM]	·
COc1cccc(CSc2nnc(-c3ccncc3)n2N)c1	-2.4%	-68.5*	?	-2.0%	?	0.5%
Cc1ccc(C(=O)OCC(=O)N2c3ccccc3NC(=O)C2(C)C)cc1S(=O)(=O)N1CCCCC1	15.2%	-14.3	?	?	0.5%[46.1 µM]	·
COc1ccccc1NC(=O)CN1C(=O)c2cccc3cccc1c23	-7.3%	-31.4	?	·	-0.5%[46.1 µM]	·
COc1ccccc1-c1c(C(F)(F)F)oc2cc(OS(C)(=O)=O)ccc2c1=O	31.6µM*	29.8	?	?	?	-3.7%
Nc1ccccc1SCc1ccccc1Cl	36.4%	-65.8*	?	6.1%	-4.2%	-10.2%
O=c1c2ccccc2n(Cc2cccc(F)c2)c(=O)n1Cc1ccccc1Cl	1.7%	-18.3	-6.6%[46.1 µM]	·	1.9%[46.1 µM]	·
COCCC(=O)Nc1ccc2c(c1)CN(C(=O)c1ccc(CSC)o1)CC2	4.6%	50.3	-5.1%[46.1 µM]	10µM*	-17.1%[46.1 µM]	15.7%
O=[N+]([O-])c1ccc2c(c1)C(N1CCOCC1)/C(=C/COc1ccc3ccccc3c1Br)O2 (centres undefined)	?	14.9	12.6µM*	-17.6%	?	-7.2%
COc1ccccc1CNC(=O)c1cnc2sc(N3CCCCC3)nn2c1=O	-21.9%	-11.4	·	·	-10.8%[46.1 µM]	·
CCOc1ccc(N(Cc2ccccc2)C(=O)c2nc(SC)ncc2Cl)cc1	?	-25.9	?	·	-21.6%[46.1 µM]	·
CC(C)C[C@H](NC(=O)C1OC1C(=O)O)C(=O)NCCCCN=C(N)N (some centres undefined)	·	·	4.11µM*	·	?	-1.5%
COc1ccc(Oc2ncc3nc(-c4cc(F)cc(F)c4)c(=O)n(C[C@H]4CCCO4)c3n2)cc1	-17.0%	·	·	·	·	-10.2%
CCOC(=O)N1CCC(NC(=O)C2CCN(c3nc(-c4ccc(OC)cc4)no3)CC2)CC1	?	-65.3*	-22.2%	?	-7.5%	7.4%
O=C(CCl)N(CCc1ccccc1)CCc1ccccc1	28.2µM*	-99.5*	?	?	?	-6.1%
COc1ccc(OC)c(-c2nnc3n2N=C(c2ccc(OC)c(OC4CCOC4)c2)CS3)c1 (centres undefined)	-17.0%	-75.3*	·	·	·	·
CCNc1ncc2nc(CCc3ccccc3)c(=O)n(CCC#N)c2n1	-3.5%	·	·	·	·	8.5%
COc1ccc(NC(=O)CSc2nc3nc(C)c(Cc4ccccc4)c(C)n3n2)cc1OC	-22.5%	-66.3*	·	·	-4.6%[46.1 µM]	·
CC(=O)c1cc(C(=O)NC2CCCc3c2cnn3-c2cc(C)cc(C)c2)[nH]n1 (centres undefined)	24.7%	66.7	-16.5%	-14.5%	-27.3%	·
COc1ccccc1S(=O)(=O)Cc1ccc(C(=O)N2CCN(c3ccc(C)cc3)C(C)C2)o1 (centres undefined)	31.6µM*	-19.1	5.8%	?	·	6.2%
CCCC[C@H]1C[C@@H]1[C@@H]1N(P(=O)(c2ccccc2)c2ccccc2)C[C@@](O)(c2ccccc2)CC12CC2	·	·	·	·	·	0.7%
CCN(CC)S(=O)(=O)c1cc(-c2nnc(Nc3ccc(OC)c(C(N)=O)c3)c3ccccc23)ccc1C	?	-64.7*	·	·	?	·
CCOc1ccc(C(=O)c2cn(CC(=O)Nc3ccc(C)c(Cl)c3)c3ccc(OCC)cc3c2=O)cc1	0.0%	12.0	9.1%[46.1 µM]	·	-4.6%[46.1 µM]	·
Cc1cccc(NC(=O)CSc2ccc(-c3ccccn3)nn2)c1	-1.2%	-105.3*	·	·	-8.9%[46.1 µM]	·
SMILES	FMDV antiviral	HCMV antiviral	MARV entry inh	HCV inhibitor	LASV entry inh	FBPA Giardia inh
O=C(Nc1ccc(F)cc1)c1ccc(Cn2nc(N3CCN(c4ccccc4)CC3)ccc2=O)o1	?	-61.9*	·	·	?	·
CN(CC(O)CN1CCOCC1)S(=O)(=O)O (centres undefined)	-9.3%	0.0	0.1%[46.1 µM]	7.1%	16.7%	-2.1%
COc1ccccc1N1CCN(C(=O)CSc2ncnc3scc(-c4ccccc4)c23)CC1	?	-32.7	?	?	6.31µM*	-2.7%
O=C(COC(=O)CNC(=O)c1ccco1)Nc1ncc(Cl)cc1Cl	-1.7%	-100.2*	·	5.1%	·	·
CCCNC(=O)c1ccc(C)c(NC(=O)C2=C(C)OCCS2)c1	-4.5%	-77.2*	4.4%[46.1 µM]	-2.1%	10.3%[46.1 µM]	7.7%
COc1ccccc1N1CCN(Cc2ccc(O)c3ncccc23)CC1	?	-91.1*	?	3.55µM*	10.3µM*	?
O=C(CSc1n[nH]c(-c2ccc(S(=O)(=O)NC3CCCCC3)cc2)n1)N1CCCC1	·	-61.2*	-25.9%	-21.6%	?	-5.5%
CCOCc1cc(CN2CCN(c3cccc(Cl)c3)CC2)c(O)c2ncccc12	-22.9%	-100.2*	?	·	?	·
CCN(CC)S(=O)(=O)c1ccc(S(=O)(=O)N2CCCC(C(=O)NC3CC3)C2)cc1 (centres undefined)	?	-82.6*	?	-15.8%	-19.0%	1.2%
COc1ccccc1CNc1nc(NCc2cnc(C)cn2)c2sccc2n1	-21.0%	-2.3	·	·	·	·
O=C(NC1CC1)c1ccc2c(Cl)c3c(nc2c1)CCCC3	53.9%	-61.7*	·	-20.3%	·	-3.2%
O=C(NC(=S)N1CCN(CCO)CC1)C12CC3CC(CC(C3)C1)C2	-11.7%	-72.8*	?	16.0%	23.5%[46.1 µM]	15.2%
COc1ccc2c(c1)c1c(c(=O)n(-c3cccc(C)c3)c(=O)n1Cc1cccc(Cl)c1)n2C	-4.1%	-67.3*	·	·	1.4%[46.1 µM]	·
CCOC(=O)C1=C(C)N=C2S[C@H](C)C(=O)N2[C@@H]1c1ccc(OC(C)=O)c(OC)c1	·	·	-13.5%	·	·	·
COc1cccc(C(C)(O)c2nc(-c3ccc(S(C)(=O)=O)cc3)cs2)c1 (centres undefined)	?	-85.7*	·	·	·	·
COc1ccc(C(=O)C=CNNC(=O)c2ccc(Cl)cc2)cc1	-9.2%	14.4	?	11.2µM*	5.62µM*	15.7%
Cn1cnc2c(ncn2[C@@H]2O[C@H](CO)[C@@H](O)[C@H]2O)c1=N	21.5%	·	·	·	·	·
COCCn1c(C)cc(C(=O)CSc2nncn2-c2ccccc2)c1C	27.1%	7.0	15.3%	2.3%	-18.4%	-0.9%
COc1ccc(-c2noc(N3CCN(c4cccc(C)c4C)CC3)n2)cc1OC	?	-27.4	·	·	0.9%[46.1 µM]	·
COc1ccc(-c2nc3ccc(C(=O)NCC(OC)OC)cc3nc2-c2ccc(OC)cc2)cc1	?	-60.1*	?	?	-10.4%	-10.2%
CCN1CCN(C(=O)c2ccc3c(c2)N(Cc2ccc(C)cc2)CCS3)CC1	27.4%	-84.6*	·	-16.3%	·	-5.3%
Cc1cccnc1NCc1ccc(O)c2ncccc12	-28.4%	?	?	10µM*	?	?
COCc1nn2c(N)c(-c3ccccc3)cnc2c1-c1ccccc1	23.3%	19.7	11.8%[46.1 µM]	-3.9%	?	1.5%
CCCCC(=O)NC(c1ccc(C(C)C)cc1)c1ccc2cccnc2c1O (centres undefined)	-8.1%	-102.9*	·	2.82µM*	·	?
